Sampled rows, rich in hits. Any-hit rate of the full collection: about 1.6%.
KCNQ2 inh – inhibitors of rat KCNQ2 potassium channel. hit rate 1.1% among 310,000. B-score at 10 µM. AID 2156. CHO-K1 KCNQ2, FluxOR thallium flux, 20 min; stronger effect = lower value;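 active = fluorescence ratio B-score at most minus 3 library SDs, with starting brightness B-score within 2 library SDs, cut at about -5.5 in these data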
KCNQ2 enhance – enhances the rat KCNQ2 potassium channel. O88943. CHO-K1 KCNQ2, FluxOR thallium flux fluorescence; stronger effect = higher value. B-score at 10 µM. hit rate 0.54% among 310,000;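 active = fluorescence ratio B-score at least 3 SD of library B-scores, with initial fluorescence B-score within 3 of them, cut at about 5.3 in these data; same plate scores as AID 2156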;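 note: B-score of peak minus minimum over baseline fluorescence ratio after K+ and Tl+ stimulus; positive B-score means potentiation of KCNQ2 with more thallium influx and brighter signal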
A number is an active result; n = inactive; x = not tested or not shown.

SMILES	KCNQ2 inh	KCNQ2 enhance
COC(=O)[C@@H](Cc1c[nH]c2ccccc12)NC(=O)c1ccc2c(c1)OCO2	n	x
CNc1ccccc1C(=O)OC(C)C(=O)Nc1ccc(Cl)cn1 (stereo not drawn)	n	n
CCCc1nnc2n1N=C(c1ccc(C)cc1)CS2	n	n
CN(C)CCN(C(=O)c1ccc2ccccc2c1)c1nc2c(F)cccc2s1	n	x
O=C(NCc1ccc2c(c1)OCO2)C1CCN(S(=O)(=O)c2ccc(Br)s2)CC1	n	17.4
CCC(C(=O)NCc1ccco1)N(C(=O)CNS(=O)(=O)c1ccccc1)c1ccc(OC)cc1 (stereo not drawn)	-5.75	n
COc1ccccc1OCC(=O)NCCSCc1cccc(Cl)c1	-6.4	n
CCN(CC)S(=O)(=O)c1ccc(N2CCN(C)CC2)c(NC(=O)c2cc(=O)c3ccccc3o2)c1	n	n
CC(=O)N1c2ccc(S(=O)(=O)NCCC(=O)Nc3ccc(F)cc3C)cc2CC1C (stereo not drawn)	n	n
COc1ccccc1CNC(=O)C(C)n1cccc1C(=O)c1ccccc1 (stereo not drawn)	-5.71	n
CCc1cccc(NC(=S)N(CCOC)C(C)c2ccco2)c1 (stereo not drawn)	n	n
Cc1cc(C)c2nc(NCCCNC(=S)NCCCN(C)C)c(C#N)cc2c1	-7.29	n
O=C(c1ccccc1NS(=O)(=O)c1ccc(F)cc1)N1CCOCC1	n	n
CC1CCN(c2ccc(-c3cccs3)nn2)CC1	n	n
Nc1nc(SCC(=O)Nc2cccc(Oc3ccccc3)c2)n[nH]1	n	6.4
CCc1cccc(CC)c1NC(=O)c1ccccc1CCc1ccccc1	-6.1	n
O=C(O)CCC(=O)Nc1ccc(Sc2ccc([N+](=O)[O-])cc2)cc1	n	n
O=C(OCc1cccc(F)c1)c1cc2ccccc2cc1O	n	x
O=C(NC(=S)NC1CCCC1)c1ccccc1Br	n	n
COC(=O)c1ccc(C(=O)N(CCN(C)C)c2nc3c(Cl)cccc3s2)cc1	n	x
Cc1cc(OCC(=O)N2CCc3ccccc3C2)c(C)cc1Br	-6.1	n
S=C(NCc1ccco1)N1CCN(c2ccccc2Cl)CC1	-5.8	n
NC(=O)c1[nH]cnc1N	n	n
O=C(Nc1nc2ccc(Cl)cc2s1)C1CC1	n	n
COc1ccc(OCC(=O)Nn2c(-c3ccc(C)cc3)nc3ccccc3c2=O)cc1	n	x
SMILES	KCNQ2 inh	KCNQ2 enhance
CC(C)(C)N/N=C1\CC(c2ccccc2)Oc2ccccc21 (stereo not drawn)	-7.2	n
C/C(=N\Nc1nc2ccccc2[nH]1)c1ccc(Cl)s1	n	13.4
CCCCNC(=O)CNC(=S)N(Cc1ccccc1F)C1CCCCC1	-6.85	n
O=C1OC(N2C(=O)CC[C@H]2C(=O)Nc2ccc3c(c2)OCO3)c2ccccc21 (stereo partly drawn)	n	n
Cc1[nH]n(-c2ccccc2)c(=O)c1C(C[N+](=O)[O-])c1ccc(Br)cc1 (stereo not drawn)	n	x
COCCN(C(=O)COC(=O)c1ccccc1NCc1ccco1)c1c(N)n(Cc2ccccc2)c(=O)[nH]c1=O	n	n
O=C(C/C=N\OCc1ccc([N+](=O)[O-])cc1)Nc1ccc(Br)cc1	n	x
Cc1cc(C(=O)Nc2c(F)c(F)c(F)c(F)c2F)n(-c2ccccc2)n1	n	n
Cc1cc(C)cc(C(=O)NCC(=O)OCC(=O)c2cc(C)n(CC(F)(F)F)c2C)c1	n	x
Cc1ccc(S(N)(=O)=O)cc1NC(=O)c1ccc2c3c(cccc13)CC2	n	n
CC(=O)OCC(=O)Nc1c(C)cc(C)cc1C	n	n
O=C(N/N=C/c1cc(Br)ccc1O)c1ccccc1Cl	n	9.1
Cc1ccc(C2(C)NC(=O)N(CC(=O)NC(=O)NC(C)(C)C)C2=O)cc1 (stereo not drawn)	n	x
Cc1ccc(Cl)cc1N1CCN(C(=S)NCc2ccco2)CC1	n	x
CCCc1cc(=O)[nH]c(SCC(=O)N(CCOC)c2c(N)n(Cc3ccccc3)c(=O)[nH]c2=O)n1	n	x
COC(=O)C(Nc1ccccc1Cl)(c1cc(C)c(O)c(C)c1)C(F)(F)F (stereo not drawn)	-8	n
COc1ccccc1OCC(=O)NCCNC(=O)COc1ccccc1OC	n	x
COCc1cc(C)nc(SCC(=O)Nc2cc(C(F)(F)F)ccc2N2CCOCC2)c1C#N	-5.63	n
COc1ccc(C(=O)N(CCc2ccccc2)Cc2ccccc2)c(OC)n1	-7.7	n
CC(C)CCn1nnnc1CN1CCN(C(c2ccccc2)c2ccccc2)CC1	-5.7	n
Cc1cc(C)cc(N(C(=O)CNC(=O)c2ccco2)C(C(=O)NC2CCCCC2)c2ccncc2)c1 (stereo not drawn)	n	n
CS(=O)(=O)c1ccccc1C(=O)N(CCc1ccccc1)Cc1ccccc1	-5.6	n
Cc1cccc(C)c1NC(=O)CNC(=O)CCCc1c[nH]c2ccccc12	n	x
O=C(Nc1nncs1)C1CC(=O)N(CCc2ccc(F)cc2)C1 (stereo not drawn)	n	x
CC(=O)Nc1cccc(C(=O)OC(C)C(=O)NCc2ccc3c(c2)OCO3)c1 (stereo not drawn)	n	n
SMILES	KCNQ2 inh	KCNQ2 enhance
CC(OC(=O)CCOc1ccccc1)C(=O)NC1CC1 (stereo not drawn)	n	n
N=c1n(Cc2ccccc2)c2ccccc2n1CC(O)COc1ccc(Cl)cc1Cl (stereo not drawn)	-6	n
Cn1c(N2CCN(C(c3ccccc3)c3ccccc3)CC2)nc2ccccc21	-12	n
COc1ccc(C)cc1N(CC(=O)N1CCc2ccccc2C1)S(C)(=O)=O	n	n
CCN(CC)C(=O)COc1c(-c2ccco2)oc2ccccc2c1=O	n	n
CCOC(=O)c1c(-c2ccc(Cl)cc2)csc1NC(=O)CNCc1ccco1	n	x
O=C(CSc1nnc(-c2ccc3c(c2)OCO3)o1)Nc1ncc(C(F)(F)F)cc1Cl	n	n
O=C(COc1ccccc1F)NCC(c1ccco1)N1CCCC1 (stereo not drawn)	n	n
CCOC(=O)/C(=C\c1cccnc1)C(=O)c1cc(C(C)=O)c(Nc2ccccc2)s1	n	x
CC(C)OC(=O)c1cccnc1N1CCN(c2cccc(Cl)c2)CC1	n	x
COc1cc(C(CC(=O)Nc2ccc(Cl)cn2)N2Cc3ccccc3C2=O)cc(OC)c1OC (stereo not drawn)	n	x
Cc1ccc(/C=C/C(=O)NC(C)c2ccccc2)cc1 (stereo not drawn)	n	n
Nc1nn(-c2ccccc2Cl)cc1-c1nn[nH]n1	n	n
Cc1ccc(CNC(=O)C2CCCN(S(=O)(=O)c3ccc(F)cc3)C2)cc1 (stereo not drawn)	n	n
CC(NC(=O)c1ccc(OC2CCN(C(=O)c3cccnc3)CC2)cc1)C1CC1 (stereo not drawn)	n	x
Cc1cc(C)c2sc(N(CCCN(C)C)C(=O)c3ccc(S(=O)(=O)N4CCCc5ccccc54)cc3)nc2c1	-7.7	n
Cc1ccccc1Nc1nc(N)nc(COC(=O)C2CCCCC2)n1	n	7.7
CC1CC(NC(=O)Cc2ccc(Br)cc2)CC(C)(C)C1 (stereo not drawn)	-5.74	n
CC(OC(=O)CCc1c[nH]c2ccccc12)C(=O)c1ccccc1 (stereo not drawn)	n	x
COc1ccccc1NC(=S)NCCSc1ccc(Cl)cc1	n	x
Cc1ccc2c(c1)N/C(=C(\C=C(/Cl)[N+](=O)[O-])[N+](=O)[O-])N2	-6.8	n
CS(=O)(=O)c1ccc(S(=O)CC(=O)Oc2ccc(Cl)cc2)c([N+](=O)[O-])c1 (stereo not drawn)	n	x
Cc1cccc(N(C)c2ncnc3onc(-c4ccc(F)cc4)c23)c1C	n	n
Cc1ccc(NC(=O)c2ccc(NCCN)c([N+](=O)[O-])c2)cc1	n	x
O=S(=O)(Nc1ccc(-n2cnnn2)cc1)c1ccc(F)c(F)c1F	n	x
Cc1ccc2nc(-c3ccccc3)cc(C(=O)NCC(c3ccco3)N(C)C)c2c1 (stereo not drawn)	-5.8	n
COc1ccccc1C1CCN(C(=O)c2ccc(C(C)(C)C)cc2)CC1	-6.5	n
COc1ccc(Br)cc1CNC(=O)c1ccc2c(c1)N(C)CCS2	-6.38	n
S=C(N/N=C/c1cccc2ccccc12)Nc1cccc(Cl)c1	n	x
